Measurements published in PubChem BioAssay AID504465 (National Center for Advancing Translational Sciences (NCATS), 2011).
The campaign covered roughly 2,100 compounds. About 210 (10%) were called active. Not shown: some 53% with an inconclusive outcome. Some of the results follow. Unmarked numbers belong to inactive results. Calls follow the shape of the dose curve; as a rule, active = well fitted inhibition curve with a large enough effect; inconclusive = small, poorly fitted or top-dose-only effect, or effect the other way; inactive = no such curve, though single readings can be large or run the other way.

assay: IN Cell qHTS Assay for Inhibitors of the mTORC1 Signaling Pathway in MEF (Tsc2-/-, p53-/-) Cells: Sytravon; details: phospho-rpS6 immunofluorescence, 24 h; series mostly up to 38.3 µM; activity, negative = inhibition: at the top concentration; also: nearly all actives have a fitted effect of over 60% in size;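 as to activity, negative = inhibition: plate controls were DMSO wells for no effect and 7.5 nM rapamycin full pathway inhibition for full effect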
Procedure, shortened: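 Tsc2-/-, p53-/- MEFs (empty-vector) treated with compound 24 h at 37 degree Celsius, then fixed and stained for phospho-rpS6 Ser235/236 (Alexa-488) plus Hoechst. Reported as % positive cells, thresholds set against 7.5 nM rapamycin and DMSO wells.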
Potency is read from the fitted curve at half-maximal effect.

SMILES | activity, negative = inhibition | Potency
CCCC(=O)Nc1cccc(-c2cn3c(C)csc3n2)c1 | -23.1% | –
Cc1cc(C)cc(OCC(=O)Nc2ccc(-c3nc4ncccc4o3)cc2C)c1 | -21.9% | –
CCOC(=O)CSc1nc(-c2ccccc2)cc(C(F)(F)F)c1C#N | – | 9.27 µM (active)
COc1ccc(CNC(=O)C2CCC(CNS(=O)(=O)c3cccs3)CC2)cc1 (stereo not given) | 21.6% | –
COc1ccc(-c2cc(C(=O)Nc3cccc(O)c3)on2)cc1OC | -6.34% | –
CCOC(=O)c1cccc(NC(=O)c2cc3sccc3n2Cc2ccc(Cl)cc2)c1 | -32.5% | –
CCc1ccc(NS(=O)(=O)c2ccc3[nH]c4c(c3c2)CCCCCC4)cc1 | -5.72% | –
CCCS(=O)(=O)c1ncc(Cl)c(C(=O)Nc2scc(-c3ccccc3)c2C(=O)OCC)n1 | -21.1% | –
CC(C)OCCCNC(=O)CCCN1C(=O)CCn2nc(-c3cccn3C)cc21 | -0.543% | –
Cc1ccc(C)c(CN2C(=O)c3ccccc3S(=O)(=O)c3ccc(C(=O)NCCCN4CCCC(C)C4)cc32)c1 (stereo not given) | – | 5.21 µM (active)
Cc1ccc2[nH]cc(C(c3ccccc3)c3ccc(Cl)s3)c2c1 (stereo not given) | 11.2% | –
COc1ccc(Cl)cc1NC(=O)CCn1nc(C)cc1C | 0.892% | –
CCCN1C(=O)C(Cc2nc3ccccc3c(=O)n2CC)c2ccccc21 (stereo not given) | -18.6% | –
Cc1ccc(CSc2oc(-c3ccco3)nc2S(=O)(=O)c2ccc(Cl)cc2)cc1 | 9.59% | –
CCc1cnc2c(c1SCC(=O)NCc1ccccc1)c(=O)n(C)c(=O)n2C | 0.735% | –
CCOc1ccccc1CNC(=O)CCn1c(=O)c2cccn2c2ccc(F)cc21 | -5.8% | –
Cc1ccc(CNC(=O)Cn2c(SCC(=O)Nc3ccc(F)cc3)nc3ccccc32)cc1 | – | 5.21 µM (active)
CCN1CCc2c(sc(NC(=O)CSc3ccccc3)c2-c2nc3ccccc3s2)C1 | 0.735% | –
COc1cc(OC)cc(C(=O)Nc2cc3nn(-c4ccccc4)nc3cc2Cl)c1 | -26.8% | –
C=CCc1cccc2cc(-c3nc4ccc(C)cc4[nH]3)c(=O)oc12 | -4.54% | –
O=C(NCc1ccccc1Cl)C1CCCN(c2nc3ccccc3n3cccc23)C1 (stereo not given) | -2.13% | –
Cc1ccc(CN(Cc2ccco2)C(=O)COc2c(C)cc(C)cc2C)cc1 | -17% | –
CN(C)c1ccc(/C=C(\C#N)c2nc(-c3ccc(Cl)c(Cl)c3)cs2)cc1 | 0.289% | –
CCOC(=O)c1c(NC(=O)c2ccc(S(=O)(=O)N3CCCC(C)C3)cc2)sc2c1CCN(C(C)C)C2 (stereo not given) | 6.25% | –

SMILES | activity, negative = inhibition | Potency
CCC(C)NC(=O)c1ccc2c(c1)N=C(C)c1cc(C)ccc1S2 (stereo not given) | 0.833% | –
CC(C)c1ccc(NC(=O)c2ccc3c(c2)CCCN3S(C)(=O)=O)cc1 | -64.6% | –
COc1ccccc1C(=O)Nc1nc2ccc(S(=O)(=O)N3CCCC3)cc2s1 | 7.56% | –
CCCCN(C)CCCNC(=O)C1CCN(c2nc3ccc(CC)cc3s2)CC1 | – | 5.21 µM (active)
COc1ccccc1NCc1cccn1-c1nnc(N2CCOCC2)s1 | -15% | –
COc1ccc(CCN2C(=O)c3[nH]nc(-c4ccccc4O)c3C2c2ccccc2)cc1 (stereo not given) | -4.54% | –
CCOC(=O)C1CCCN(C(=O)Cn2c(=O)cc(C)c3c(C)nn(C)c32)C1 (stereo not given) | -0.372% | –
CCC1CCCCN1CCCNC(=O)c1cc2c(Cl)nc3ccccc3c2s1 (stereo not given) | – | 14.7 µM (active)
Cc1oc2ccc(O)c(CN3CCCCCC3)c2c1C(=O)Nc1cccc(Cl)c1C | -13.9% | –
Cc1nn(-c2ccc(N3CCOCC3)nn2)c(C)c1CCC(=O)NCc1ccccc1F | -3.08% | –
CCOC(=O)c1c(C)[nH]c(CCC(=O)NCCCN2CCN(c3cc(Cl)ccc3C)CC2)c1C | – | 14.7 µM (active)
Clc1ccc(-n2ncc3c(NC4CCCC4)ncnc32)cc1 | 6.25% | –
COc1ccccc1N1CCN(S(=O)(=O)c2ccc(-n3cnnn3)cc2)CC1 | -7.47% | –
COc1cc(C(=O)Nc2cc(C)c(O)c(-c3nc4ccccc4s3)c2)cc(OC)c1OC | -76.9% | –
O=C(NCc1ccccc1Cl)c1cnc(N2CCCCC2)c2ccccc12 | -24.1% | –
CCOc1ccc(CNC(=O)C2CCN(S(=O)(=O)c3ccc4c(ccn4C)c3)CC2)cc1 | 0.0324% | –
O=C(CSc1nc(-c2ccccc2)[nH]c1-c1ccccc1)Nc1ccc2c(c1)OCO2 | -14.4% | –
O=c1[nH]c(SCc2ccc(Br)cc2)nc2c1CCCC2 | -18.7% | –
COc1ccc(N2CCN(CCCNC(=O)c3cc(Nc4ccccc4OC)nc4ccccc34)CC2)cc1 | 0% | –
CCC(C(=O)Nc1ccc(C)c(Cl)c1)n1c(=O)c(-c2ccccc2NC(C)=O)nc2ccccc21 (stereo not given) | -12% | –
CCOc1ccc(-n2c(-c3ccccc3)c(C)n3c4c(=O)n(C)c(=O)n(C)c4nc23)cc1 | -5.32% | –
COc1ccc(CCNC(=O)c2ccc3c(c2)N=C(C)c2cc(C)ccc2S3)cc1OC | -12% | –
CCCCS(=O)(=O)c1oc(-c2cccs2)nc1S(=O)(=O)c1ccc(F)cc1 | – | 3.69 µM (active)
COc1ccc(N2CC(c3nc(-c4cc(OC)c(OC)c(OC)c4)no3)CC2=O)cc1Cl (stereo not given) | -1.67% | –

SMILES | activity, negative = inhibition | Potency
CC1CCCN(CCCNC(=O)c2ccc3c(c2)N(Cc2cccc(Cl)c2)C(=O)c2ccccc2S3(=O)=O)C1 (stereo not given) | 0% | –
COc1ccc(N2CCN(Cc3nc(-c4ccc(C)cc4)no3)CC2)cc1 | -10.8% | –
COc1ccc(Nc2cc(C(=O)NCCCN(C)Cc3ccccc3)c3ccccc3n2)cc1OC | 0% | –
Cc1ccc(NC(=O)c2cc(S(=O)(=O)N3CCCCCC3)ccc2F)cc1F | 6.25% | –
C#CCOc1c(Br)cc(C2C(C(=O)OC)=C(C)NC3=C2C(=O)c2ccccc23)cc1OCC (stereo not given) | 15.3% | –
COc1ccc(C(=O)Nc2ccc3oc(-c4ccc5ccccc5c4)nc3c2)cc1Br | – | 13.1 µM (active)
Cc1cc(C)cc(NS(=O)(=O)c2ccc(-c3cc(C)no3)s2)c1 | 1.3% | –
CCCc1ccc(NC(=O)C2CCN(c3cnccn3)CC2)cc1 | -23.8% | –
CCS(=O)(=O)c1ncc(Cl)c(C(=O)NCc2ccc(OC)cc2)n1 | – | 3.29 µM (active)
COc1ccc(CNC(=O)c2cc(-c3ccc(Br)s3)nc3ccccc23)c(OC)c1 | -13.5% | –
O=S(=O)(c1ccccc1)c1nc(-c2cccc(Cl)c2)oc1N1CCOCC1 | – | 9.27 µM (active)
COc1ccc(CC(=O)Nc2sc3c(c2C(=O)Nc2ccccc2)CCCCC3)cc1 | – | 9.27 µM (active)
Cc1ccccc1OCc1ccc(-c2nc(C#N)c(N3CCN(C)CC3)o2)o1 | -14.4% | –
CCOC(=O)Cn1c(=O)n(-c2ccccc2OC)c2nc(-c3ccccc3F)nc(C(N)=O)c21 | -2.08% | –
CCCCS(=O)(=O)c1nc(-c2ccc(Br)cc2)cc(-c2ccccc2)c1C#N | – | 3.29 µM (active)
COc1ccccc1C(=O)Nc1cccc(OCc2cc(=O)n3ccccc3n2)c1 | -16.7% | –
CCCCS(=O)(=O)c1oc(-c2ccc(F)cc2)nc1S(=O)(=O)c1ccc(C)cc1 | – | 6.56 µM (active)
CC(C)CCNC(=O)c1cccc(Nc2nc3ccccc3n3nnnc23)c1 | – | 4.14 µM (active)
CCOc1ccc(CCNC(=O)c2cc3c(-c4ccccc4F)nn(C)c3s2)cc1 | 19.4% | –
COc1ccc(NS(=O)(=O)c2ccc3c(c2)CCCN3C(=O)C2CCC2)cc1OC | -4.59% | –
COc1ccc(Oc2nc3c(C)cccn3c(=O)c2/C=C(\C#N)c2nc3ccccc3[nH]2)cc1 | 31.5% | –
Cc1ccccc1Nc1c(-c2cccc(N(C)C)c2)nc2ccc(Br)cn12 | 24.1% | –
Cc1cccc(CC(=O)Nc2ccc3nc(N4CCC(C)CC4)cc(C)c3c2)c1 | -2.59% | –
Cc1cc(C)cc(NS(=O)(=O)c2ccc(-c3cc(C)no3)cc2)c1 | -19.4% | –

SMILES | activity, negative = inhibition | Potency
CCCCS(=O)(=O)c1oc(-c2cccs2)nc1S(=O)(=O)c1ccccc1 | – | 0.585 µM (active)
CCc1ccc2c(c1)-c1ccccc1S(=O)(=O)N2CC(=O)N1CCC(C)CC1 | -6.77% | –
COc1ccccc1N1CCN(C(=O)c2nc(SC)ncc2Cl)CC1 | -10.7% | –
CC1=Nc2cc(C(=O)NC3CCCC3)ccc2Sc2ccc(C)cc21 | -15% | –
CC(C)CS(=O)(=O)c1oc(-c2ccc(F)cc2)nc1S(=O)(=O)c1ccccc1 | – | 0.656 µM (active)
CCOc1ccc(-c2c(C)nn3c(C)c(C(=O)Nc4cccc(Cl)c4C)cnc23)cc1OCC | -10.9% | –
CSc1cccc(Nc2cc(C(=O)NCCCN(Cc3ccccc3)C(C)C)c3ccccc3n2)c1 | 0% | –
COc1ccccc1Nc1nn2c(=O)c3ccc(C(=O)NCCc4ccccc4)cc3nc2s1 | -11.5% | –
CCCC(=O)Nc1nnc(SCc2cc(=O)c3ccc(C)cc3[nH]2)s1 | – | 3.69 µM (active)
COc1ccc(-n2cc(C(=O)N(CCN(C)C)Cc3ccccc3)c3ccccc3c2=O)cc1 | -28.9% | –
CCOc1ccc(-c2nonc2NC(=O)c2oc3ccc(CC)cc3c2C)cc1 | 0.616% | –
O=C(Nc1ccc(Br)cc1F)c1cc(S(=O)(=O)NC2CCCC2)ccc1F | 6.25% | –
Cc1oc2ccc(O)c(CN(C)Cc3ccccc3)c2c1C(=O)Nc1cccc(Cl)c1C | -17.4% | –
O=C(c1cc(-c2cccc(Cl)c2)on1)N1CCN(c2ccccc2)CC1 | 2.27% | –
COc1ccc(C2C(C(=O)Nc3ccccc3)=C(C)Nc3nc(-c4ccc(Cl)cc4)nn32)cc1 (stereo not given) | – | 13.1 µM (active)
CCc1cccc(NC(=O)Cn2c(=O)n(CCC(=O)NCc3ccccc3Cl)c(=O)c3sccc32)c1 | -100% | –
Cc1ccc(NC(=O)c2cc(S(=O)(=O)NCCC3=CCCCC3)ccc2F)cc1F | 6.25% | –
COc1ccc(NC(=O)CSc2nc3ccccc3n2Cc2cccc(OC)c2)cc1 | – | 11.7 µM (active)
Cn1nnnc1SCCCNCc1cccc(OCc2ccccc2Cl)c1 | -25.9% | –
Cc1oc2ccc(O)c(CN3CCC(C)CC3)c2c1C(=O)Nc1ccccc1 | – | 5.21 µM (active)
Cc1cc(C)cc(NC(=O)C(=O)NCC(c2ccc3c(c2)OCO3)N2CCN(C)CC2)c1 (stereo not given) | 3.7% | –
CCCN1Cc2cccc(C(=O)Nc3ccc(OC)cc3OC)c2C1=O | 13.5% | –
Cc1nnc(NC(=O)CSCc2cc(=O)c3ccccc3[nH]2)s1 | 14.3% | –
